This is part of a sample that, as a whole, favours compounds with a hit. Of some 83,000 tested, about 20% had one in any assay.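 Growth was measured after 48 h exposure to one concentration of compound in 96-well plates. Values under 10 count as active.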 Unmarked numbers belong to inactive results. Activity calls are given as the source filed them.
Assays:
Test in all cases: NCI-60 one-dose screen, 48 h (100 = growth as untreated, 0 = no growth, -100 = all killed)
Settings in all cases: 10 µM unless noted
[1] = tested on: HCT-15 colon
[2] = tested on: HT29 colon
[3] = tested on: SNB-75 CNS
[4] = tested on: SNB-19 CNS
[5] = tested on: U251 CNS
[6] = tested on: PC-3 prostate
[7] = tested on: UACC-62 melanoma
[8] = tested on: LOX IMVI melanoma
[9] = tested on: SK-MEL-28 melanoma
[10] = tested on: SK-MEL-2 melanoma
[11] = tested on: EKVX NSCLC
[12] = tested on: SN12C renal
[13] = tested on: UO-31 renal
[14] = tested on: TK-10 renal
[15] = tested on: ACHN renal
[16] = tested on: CAKI-1 renal
[17] = tested on: CCRF-CEM leukemia
[18] = tested on: MOLT-4 leukemia
[19] = tested on: A498 renal

| SMILES | growth [1] | growth [2] | growth [3] | growth [4] | growth [5] | growth [6] | growth [7] | growth [8] | growth [9] | growth [10] | growth [11] | growth [12] | growth [13] | growth [14] | growth [15] | growth [16] | growth [17] | growth [18] | growth [19] |
| --- | --- | --- | --- | --- | --- | --- | --- | --- | --- | --- | --- | --- | --- | --- | --- | --- | --- | --- | --- |
| CCCCn1c(-c2ccc(C(=O)O/N=C(\N)c3ccc4c(c3)OCO4)cc2)nc(-c2ccccc2)c1-c1ccccc1 | 19.4% | 19.7% | -15.4% (active) | 58.8% | 45% | 42.5% | 67.9% | -72.5% (active) | 76.9% | 84.9% | 51.8% | 39.3% | -62.3% (active) | 37.1% | -85.8% (active) | 11.5% | -30% (active) | 7.23% (active) | – |
| NC1=C(Cl)C(=O)c2ccc(S(N)(=O)=O)cc2C1=O | -58.2% (active) | -50.3% (active) | -100% (active) | -73% (active) | -90.7% (active) | 1.22% (active) | -88% (active) | -85.1% (active) | -84.9% (active) | -73.6% (active) | -77.6% (active) | -67.5% (active) | -95.9% (active) | -16.5% (active) | -95.6% (active) | -63.8% (active) | 20.1% | 11.8% | -99.5% (active) |
| COc1ccc(/C=C\c2cc(OC)c(OC)c(OC)c2)cc1OC(=O)c1cccc(Cn2cc(CCOC(=O)[C@H](N)Cc3cn(C)c4ccccc34)nn2)c1 | 12.4% | 8.6% (active) | 22.9% | 31.2% | 19.2% | 18.8% | 42.7% | 22.3% | 63.1% | 51.1% | 47.2% | 38.5% | 42.5% | 79.6% | 26.6% | 34.4% | 10.2% | 6.32% (active) | – |
| Nc1n[nH]c2ccc([C@@H]3Nc4ccc5[nH]ncc5c4[C@H]4C5C=CC(C5)[C@@H]34)cc12 (some centres not stated) | 10.8% | 11.5% | -9.96% (active) | 27% | 18% | 13.8% | 37.5% | 9.79% (active) | 54.6% | 46.9% | 37.7% | 34.2% | 44.5% | 67.5% | 24.4% | 35.3% | 19.6% | 15.1% | – |
| Cn1nc(N)c2cc([C@@H]3Nc4ccc5[nH]ncc5c4[C@H]4C5CCC(C5)[C@@H]34)ccc21 (some centres not stated) | 17.9% | 11.6% | -17.9% (active) | 29.5% | 21.1% | 17.4% | 32.1% | 38.8% | 53.2% | 46.6% | 47.1% | 50.7% | 40.6% | 80.4% | 39.6% | 40.9% | 16.7% | 20.1% | – |
| COc1ccc(/C=N/C2=C(C#N)C(c3ccc(N(C)C)cc3)c3ccc4ccccc4c3O2)cc1 (configuration not stated) | 38.7% | 48.4% | -7.87% (active) | 68% | 71.1% | 52.5% | 48.3% | 37.3% | 74.4% | 62.6% | 61.3% | 72.3% | 46.5% | 132% | 66% | 19.6% | 63.1% | 54.4% | – |
| COc1ccc(/C=C2\Oc3cc(OCCCCN4CCCC4)ccc3C2=O)cc1 | 9.45% (active) | 6.71% (active) | 98.1% | 83.7% | 62.6% | 75.6% | 90.5% | -84.7% (active) | 107% | 98.9% | 91.5% | 90.3% | 68% | 98.1% | 95.5% | 95% | 13.8% | 42.7% | – |
| CC1=C[C@H]2c3c(c(O)c(O)c4oc5ccccc5c(=O)c34)[C@H](c3cc(O)c(O)c4oc5ccccc5c(=O)c34)[C@H]2C(C)(C)C1 | 13.7% | 14.8% | -29.7% (active) | 13.8% | 5.08% (active) | 5.67% (active) | -65.5% (active) | -78.9% (active) | 18.3% | 0.0517% (active) | 18.7% | 7.6% (active) | -74% (active) | 23.1% | 6.36% (active) | -24.7% (active) | 5.39% (active) | 2.9% (active) | – |
| O=CNc1ccc2c(c1)Cc1cccc(NC=O)c1-2 | 91.8% | 96.2% | 90.7% | 102% | 95.1% | 95.2% | 72.1% | 90.5% | 112% | 106% | 80.4% | 95.8% | 78.8% | 98.7% | 85.8% | 93% | 107% | 75% | – |
| Cc1ncc(C(=O)Nc2ccc(CN3CCN(C)CC3)c(C(F)(F)F)c2)cc1C#Cc1cnc2cccnn12 | 4.12% (active) | 0.719% (active) | -71.7% (active) | 7.27% (active) | 7.52% (active) | 5.7% (active) | -16.9% (active) | -18.3% (active) | -14.4% (active) | -55.4% (active) | -3.95% (active) | 0.116% (active) | 1.45% (active) | -3.71% (active) | -1.57% (active) | -16.7% (active) | 5.77% (active) | -0.188% (active) | – |
| Cc1cc(N2CCSCC2)nc(NC2CCCC(Nc3ccnc4cc(Cl)ccc34)C2)n1 (configuration not stated) | -67.8% (active) | -58.7% (active) | -60.1% (active) | 1.4% (active) | -65.7% (active) | -45.7% (active) | -87.8% (active) | -84.8% (active) | -79.9% (active) | -81% (active) | 24.1% | -29% (active) | -94% (active) | -57.9% (active) | -61.9% (active) | – | -20.5% (active) | – | 22.9% |
| O=C(O)c1ccc(N=CC(=O)c2ccc(-c3ccccc3)cc2)cc1 | 113% | 103% | 109% | 101% | 98.5% | 86.2% | 93.5% | 101% | 101% | 108% | 99.3% | 95.8% | 93.5% | 96.8% | 96.2% | 102% | – | 99.9% | – |
| O=C(/C=C/c1cc(CN2CCOCC2)c(O)c2ncccc12)c1cc(CN2CCOCC2)c(O)c2ncccc12 | 16.2% | 16.8% | 32.2% | 20.7% | 3.35% (active) | 23.7% | 10.1% | 19.3% | 37% | 20.7% | 23.5% | 26.1% | 11.1% | 22.1% | 9.19% (active) | 14.1% | – | 31.1% | – |
| CCN1CCC2(CC1)NC(=O)c1c(c3ccc(Cl)c(Cl)c3n1C)C2C#N (configuration not stated) | 14.3% | 7.28% (active) | 51.2% | 84.9% | 57% | 47.1% | -83.2% (active) | 30.6% | -100% (active) | 21.4% | 68.8% | 49.4% | 43% | 54.5% | 45.6% | 37.3% | – | 24.4% | 3.01% (active) |
| O=C(/C=C/C=C/c1ccc2c(c1)OCO2)N/N=C\c1ccc(O)cc1O | 17% | 48.1% | 64% | 49.3% | 31.3% | 38% | 14.3% | 9.69% (active) | 42.1% | 52.8% | 20.2% | 32.8% | 11.4% | 31% | 14.4% | 9.65% (active) | 18% | 13.3% | – |
| CCCCCC(=O)Oc1ccc(/C(=C(\C)c2ccc(OC)cc2)c2ccc(OCCN3CCCCC3)cc2)cc1 | 9.94% (active) | 8.71% (active) | 64% | 74.4% | 45.4% | 51.1% | 6.92% (active) | 33.5% | 27.6% | 64.7% | 58.5% | 73.8% | 56.2% | 92.7% | 74.4% | – | 56.7% | – | 92.3% |
| OC(c1cc2cc(Cl)c(Cl)cc2c2cc(C(F)(F)F)ccc12)C1CCCCN1 (configuration not stated) | -60.7% (active) | -73.6% (active) | -64% (active) | -64.1% (active) | -92.3% (active) | -84.8% (active) | -38.4% (active) | -88.2% (active) | -79.1% (active) | -54.2% (active) | -24.8% (active) | -73.2% (active) | -74.2% (active) | -75.2% (active) | -82.5% (active) | -46.4% (active) | – | -60.3% (active) | – |

Source: PubChem BioAssay (NCI)
